Measured values from PubChem BioAssay (NCATS).
“And” between values parts separate entries of the source, which are not always exact repeats. Equal values may be shown once. Results filed as inconclusive are left out. Where a call stands in place of a potency, no number is given. The source made the active and inactive calls. Unless noted, the call rests on the fitted dose curve; in most records, active means well fitted curve in the direction sought with a large enough effect; inconclusive means small, poorly fitted or top-dose-only effect, or another doubt; inactive means no such curve, though single readings can be large; an effect the other way counts as inactive or inconclusive.

Experiments:
[1] = Cell Viability - LYMP2-016 (AID 984); further: nearly all actives have a fitted effect of over 55% in size
How it was run: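 qHTS, 1536-well: 2500 LYMP2-016 cells/well, 5 hr 37 C, compound added, 24 hr 37 C, CellTiter-Glo 30 min RT, luminescence. Tetraoctylammonium bromide positive control. AC50 via Hill fit.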

[2] = Cell Viability - LYMP2-018 (AID 985);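 further: compound exposure lasted 24 hr at 37 °C; nearly all actives have a fitted effect of over 50% in size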
How it was run: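 Human lymphoblastoid LYMP2-018 cells, 2500/well, settled 5 hr at 37 C then exposed to compound 24 hr at 37 C; intracellular ATP measured by CellTiter-Glo luminescence. AC50 from Hill-equation concentration-response fits.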

[3] = Cell Viability - LYMP2-020 (AID 986); further: series mostly up to about 92 µM; nearly all actives have a fitted effect of over 55% in size
How it was run: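 Human lymphoblastoid LYMP2-020 cells (2500/well) preincubated 5 h at 37 C, then treated 24 h at 37 C. Viability measured as intracellular ATP by CellTiter-Glo luminescence after 30 min at room temperature; AC50 from Hill fits.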

[4] = Cell Viability - LYMP2-022 (AID 987); further: nearly all actives have a fitted effect of over 55% in size
How it was run: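 LYMP2-022 lymphoblastoid cells (2500/well, complete medium) were treated with compounds for 24 hours at 37 C; intracellular ATP was then read by CellTiter-Glo luminescence after 30 min at room temperature. AC50 values were derived from Hill-equation fits.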

[5] = Cell Viability - LYMP2-026 (AID 989); further: nearly all actives have a fitted effect of over 50% in size
How it was run: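 Human lymphoblastoid LYMP2-026 cells, 2500/well, exposed to compound 24 h at 37 C in complete medium. Viability as intracellular ATP by CellTiter-Glo luminescence; AC50 from Hill fits of qHTS concentration-response.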

[6] = Validation screen for small molecules that induce genotoxicity in human embryonic kidney (HEK293T) cells expressing luciferase-tagged ELG1 (AID 493106)
How it was run: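 HEK293T cells expressing luciferase-tagged ELG1, 2,000 cells/well, exposed to compound 16 hr at 37 °C, 5% CO2. Luciferase read after ONE-Glo, 30 min at room temperature; increased signal indicates genetic stress.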

[7] = qHTS assay to identify small molecules that stimulate interleukin-8 (IL-8) secretion (AID 651758; active means well fitted activation curve with a large enough effect in the signal ratio; the % refers to the signal ratio)
How it was run: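 Secreted IL-8 measured by TR-FRET sandwich (cryptate and XL665 antibodies) from THP-1 cells exposed to compound overnight (16 hrs, 37 C).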

[8] = molecular target: Muscarinic acetylcholine receptor M1 (Rattus norvegicus) (UniProt P08482); assay: qHTS Assay for Antagonists of Acetylcholine Muscarinic M1 Receptor: Kinetic Measurement of Intracellular Calcium Response (AID 943); further: potency means the concentration at half of the fitted maximal effect; nearly all actives have a fitted effect of over 75% in size
Muscarinic acetylcholine receptor M1 (Rattus norvegicus), sequence (P08482 whole entry, looked up): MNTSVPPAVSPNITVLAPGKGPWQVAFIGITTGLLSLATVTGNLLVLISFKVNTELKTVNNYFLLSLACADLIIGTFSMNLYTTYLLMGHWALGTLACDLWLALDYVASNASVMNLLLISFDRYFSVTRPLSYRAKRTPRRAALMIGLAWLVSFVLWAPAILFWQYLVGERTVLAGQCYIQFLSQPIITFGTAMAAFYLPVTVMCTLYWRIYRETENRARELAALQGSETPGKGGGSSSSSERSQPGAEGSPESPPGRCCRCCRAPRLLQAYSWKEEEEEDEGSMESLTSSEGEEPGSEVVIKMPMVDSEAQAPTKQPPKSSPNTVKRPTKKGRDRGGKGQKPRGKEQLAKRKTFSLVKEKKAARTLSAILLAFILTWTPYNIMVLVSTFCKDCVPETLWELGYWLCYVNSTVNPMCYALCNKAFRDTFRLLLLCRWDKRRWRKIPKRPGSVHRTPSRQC
How it was run: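 CHO cells expressing rat M1 receptor, Fluo-4 loaded, preincubated 10 min with compound, then stimulated with EC80 carbachol (100 nM final). Kinetic calcium fluorescence over 4 min; response taken as peak over basal signal.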

[9] = qHTS for differential inhibitors of proliferation of Plasmodium falciparum line Dd2 (AID 1882); conditions: Potency: Plasmodium falciparum Dd2 proliferation inhibition; further: potency means the concentration at half of the fitted maximal effect; nearly all actives have a fitted effect of over 65% in size
How it was run: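 Dd2-infected erythrocytes (0.3% parasitemia, 2.5% hematocrit final) incubated with compound 72 h at 37 C, 5% CO2; lysed with saponin/Triton buffer containing SYBR Green I, incubated overnight in the dark, then read by fluorescence (485/535 nm). Normalized to 0.29 uM artemisinin and DMSO.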

[10] = High Content Imaging Cell-Based qHTS for Inhibitors of the mTORC1 Signaling Pathway in MEF Cells (AID 2667); further: potency means the concentration at half of the fitted maximal effect
How it was run: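 Immunofluorescence for rpS6 phosphorylation in MEFs of Tsc2-/-, p53-/- background rescued with WT Tsc2. Compound exposure lasted 24 hrs. Inhibition was scored against rapamycin-treated control wells.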

[11] = molecular target: D(1A) dopamine receptor (Homo sapiens) (UniProt P21728); assay: HTS Assay for Allosteric Agonists of the Human D1 Dopamine Receptor: Primary Screen for Potentiators (AID 488982)
D(1A) dopamine receptor (Homo sapiens), sequence (P21728 whole entry, looked up): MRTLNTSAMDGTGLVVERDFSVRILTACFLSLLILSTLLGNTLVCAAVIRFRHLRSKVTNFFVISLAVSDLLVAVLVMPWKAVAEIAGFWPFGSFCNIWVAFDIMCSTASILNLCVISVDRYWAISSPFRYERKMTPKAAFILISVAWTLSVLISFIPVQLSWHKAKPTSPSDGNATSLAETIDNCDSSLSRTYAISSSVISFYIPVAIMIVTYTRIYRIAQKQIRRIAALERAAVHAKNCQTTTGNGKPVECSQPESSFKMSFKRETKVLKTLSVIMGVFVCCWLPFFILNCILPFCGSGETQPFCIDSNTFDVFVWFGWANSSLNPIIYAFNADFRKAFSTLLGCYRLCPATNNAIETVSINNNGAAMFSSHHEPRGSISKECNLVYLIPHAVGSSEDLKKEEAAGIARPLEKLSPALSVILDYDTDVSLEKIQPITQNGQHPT
How it was run: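 Calcium flux in an inducible, force-coupled HEK293 Trex D1 line (overnight at 30 C): agonist mode is the 180 s kinetic read after compound; potentiator mode is the following 180 s read after dopamine at EC20.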

[12] = molecular target: Rap guanine nucleotide exchange factor 3 (Homo sapiens) (UniProt O95398); assay: Confirmatory qHTS for agonist of cAMP-regulated guanine nucleotide exchange factor 3 (EPAC1) (AID 1645881);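 further: EPAC1 catalysed release of BODIPY-GDP from Rap1B seen as fluorescence loss; nearly all actives have a fitted effect of over 75% in size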
Rap guanine nucleotide exchange factor 3 (Homo sapiens), sequence (O95398 whole entry, looked up): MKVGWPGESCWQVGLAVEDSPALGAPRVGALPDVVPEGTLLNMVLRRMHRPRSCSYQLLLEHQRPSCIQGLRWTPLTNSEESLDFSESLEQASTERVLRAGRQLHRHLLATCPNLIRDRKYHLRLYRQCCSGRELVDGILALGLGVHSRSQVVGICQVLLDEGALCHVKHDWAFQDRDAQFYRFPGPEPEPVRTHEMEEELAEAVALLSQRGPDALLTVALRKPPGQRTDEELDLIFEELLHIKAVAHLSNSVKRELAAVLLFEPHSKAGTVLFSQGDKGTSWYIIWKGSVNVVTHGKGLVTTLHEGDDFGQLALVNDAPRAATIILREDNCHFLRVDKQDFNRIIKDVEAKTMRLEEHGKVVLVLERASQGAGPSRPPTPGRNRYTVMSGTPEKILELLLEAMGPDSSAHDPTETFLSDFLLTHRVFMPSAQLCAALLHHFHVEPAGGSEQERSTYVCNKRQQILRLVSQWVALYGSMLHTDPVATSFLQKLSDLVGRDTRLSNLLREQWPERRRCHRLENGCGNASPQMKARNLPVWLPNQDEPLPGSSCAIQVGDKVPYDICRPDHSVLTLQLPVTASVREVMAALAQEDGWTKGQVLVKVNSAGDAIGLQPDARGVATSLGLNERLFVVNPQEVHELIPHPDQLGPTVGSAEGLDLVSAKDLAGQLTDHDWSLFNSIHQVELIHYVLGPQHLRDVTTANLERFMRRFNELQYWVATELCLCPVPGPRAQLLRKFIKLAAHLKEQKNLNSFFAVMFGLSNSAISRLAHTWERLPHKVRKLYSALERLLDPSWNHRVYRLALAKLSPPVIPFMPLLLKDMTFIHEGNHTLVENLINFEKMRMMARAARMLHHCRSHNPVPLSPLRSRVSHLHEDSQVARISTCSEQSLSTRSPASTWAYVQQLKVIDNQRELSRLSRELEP

[13] = molecular target: Rap guanine nucleotide exchange factor 4 (Homo sapiens) (UniProt Q8WZA2); assay: Confirmatory qHTS for agonist of cAMP-regulated guanine nucleotide exchange factor 4 (EPAC2) (AID 1645884);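 further: nucleotide exchange releases bodipy-GDP from Rap1 and this lowers its fluorescence; nearly all actives have a fitted effect of over 65% in size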
Rap guanine nucleotide exchange factor 4 (Homo sapiens), sequence (Q8WZA2 whole entry, looked up): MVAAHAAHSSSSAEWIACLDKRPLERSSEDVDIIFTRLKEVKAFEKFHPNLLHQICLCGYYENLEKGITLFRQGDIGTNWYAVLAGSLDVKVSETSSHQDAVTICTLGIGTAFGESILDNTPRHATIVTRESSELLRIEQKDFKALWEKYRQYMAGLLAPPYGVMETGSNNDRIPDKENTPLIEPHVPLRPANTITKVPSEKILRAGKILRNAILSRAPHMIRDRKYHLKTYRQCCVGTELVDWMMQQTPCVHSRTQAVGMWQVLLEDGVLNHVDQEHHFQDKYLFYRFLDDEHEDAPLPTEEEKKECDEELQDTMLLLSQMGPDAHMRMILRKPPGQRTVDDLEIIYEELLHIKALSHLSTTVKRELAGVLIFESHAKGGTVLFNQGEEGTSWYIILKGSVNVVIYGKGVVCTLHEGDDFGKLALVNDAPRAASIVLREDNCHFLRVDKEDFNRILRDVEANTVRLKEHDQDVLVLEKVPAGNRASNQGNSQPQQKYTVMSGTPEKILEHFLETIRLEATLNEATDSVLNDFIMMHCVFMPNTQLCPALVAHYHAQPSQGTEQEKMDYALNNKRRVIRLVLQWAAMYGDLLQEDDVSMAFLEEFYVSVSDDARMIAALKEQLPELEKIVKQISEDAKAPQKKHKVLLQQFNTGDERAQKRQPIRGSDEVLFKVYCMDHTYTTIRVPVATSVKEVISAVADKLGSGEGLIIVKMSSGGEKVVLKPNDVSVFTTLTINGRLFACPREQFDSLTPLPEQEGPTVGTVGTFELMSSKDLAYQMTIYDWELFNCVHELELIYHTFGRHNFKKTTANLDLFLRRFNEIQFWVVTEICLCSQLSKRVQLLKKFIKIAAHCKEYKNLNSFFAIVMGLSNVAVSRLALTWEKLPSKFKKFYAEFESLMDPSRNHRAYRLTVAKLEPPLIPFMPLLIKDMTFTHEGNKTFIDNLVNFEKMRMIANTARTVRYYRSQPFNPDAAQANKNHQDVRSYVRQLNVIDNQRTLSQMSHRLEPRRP

[14] = molecular target: Rap guanine nucleotide exchange factor 4 (Homo sapiens) (UniProt Q8WZA2); assay: Confirmatory qHTS for antagonist of cAMP-regulated guanine nucleotide exchange factor 4 (EPAC2) (AID 1645885); further: potency means the concentration at half of the fitted maximal effect; nearly all actives have a fitted effect of over 25% in size
[15] = molecular target: Rap guanine nucleotide exchange factor 3 (Homo sapiens) (UniProt O95398); assay: Counterscreen qHTS for antagonist of cAMP-regulated guanine nucleotide exchange factor 3 (EPAC1) (AID 1645888);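 further: fluorescence loss as bound BODIPY-GDP is released from Rap1B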
How it was run: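 Rap1B-BODIPY-GDP 250 nM + GDP 50 uM; cpds 7-pt, final 9.74 nM–152 uM (activator mode) or from 7.32 nM upwards (inhibitor mode); RT; FI 480/540 nm at 5 and 30 min, then ± cAMP, reread.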

[16] = molecular target: Cytochrome P450 2C19 (Homo sapiens) (UniProt P33261); assay: qHTS Assay for Inhibitors and Substrates of Cytochrome P450 2C19 (AID 899); further: potency means the concentration at half of the fitted maximal effect; nearly all actives have a fitted effect of over 60% in size
Cytochrome P450 2C19 (Homo sapiens), sequence (P33261 whole entry, looked up): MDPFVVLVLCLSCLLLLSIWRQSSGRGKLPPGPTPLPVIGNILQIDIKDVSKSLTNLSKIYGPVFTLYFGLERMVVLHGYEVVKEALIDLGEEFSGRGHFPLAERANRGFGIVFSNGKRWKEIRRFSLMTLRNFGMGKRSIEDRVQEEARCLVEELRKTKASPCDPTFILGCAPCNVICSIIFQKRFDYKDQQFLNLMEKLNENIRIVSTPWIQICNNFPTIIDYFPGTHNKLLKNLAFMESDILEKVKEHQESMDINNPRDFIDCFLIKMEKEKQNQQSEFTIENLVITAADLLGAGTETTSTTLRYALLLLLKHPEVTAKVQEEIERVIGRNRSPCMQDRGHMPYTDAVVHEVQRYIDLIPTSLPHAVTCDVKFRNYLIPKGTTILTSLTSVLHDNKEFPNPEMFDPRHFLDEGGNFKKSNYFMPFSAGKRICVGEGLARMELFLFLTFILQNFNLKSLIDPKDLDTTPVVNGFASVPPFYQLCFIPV
How it was run: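 5nM enzyme + 10uM Luciferin-H EGE (=KM), 50mM KPO4; cpd pin-transferred, 10 min 37C; NADPH regen, 60 min 37C; stopped w/ luciferin detection reagent, 20 min; luminescence. Normalized to 57uM ketoconazole (AC100).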

[17] = molecular target: Glucocorticoid receptor (Homo sapiens) (UniProt P04150); assay: GR-EFC Redistribution (AID 451; calls by dose curve; further: potency means the concentration at half of the fitted maximal effect); conditions: CHO-K1 GR-EFC translocation, beta-gal luminescence, 2 h
How it was run: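 Translocation of GR-ED fusion to nuclear EA restores b-gal, read by luminescence after 1 h room-temperature detection. Engineered CHO-K1 biosensor cells, 1,000/well, exposed 2 h at 37 C to titrations up to 46 uM final.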

[18] = molecular target: RecQ-like DNA helicase BLM (Homo sapiens) (UniProt P54132); assay: qHTS Validation Assay for Inhibitors of Bloom's syndrome helicase (BLM) (AID 2364)
RecQ-like DNA helicase BLM (Homo sapiens), sequence (P54132 whole entry, looked up): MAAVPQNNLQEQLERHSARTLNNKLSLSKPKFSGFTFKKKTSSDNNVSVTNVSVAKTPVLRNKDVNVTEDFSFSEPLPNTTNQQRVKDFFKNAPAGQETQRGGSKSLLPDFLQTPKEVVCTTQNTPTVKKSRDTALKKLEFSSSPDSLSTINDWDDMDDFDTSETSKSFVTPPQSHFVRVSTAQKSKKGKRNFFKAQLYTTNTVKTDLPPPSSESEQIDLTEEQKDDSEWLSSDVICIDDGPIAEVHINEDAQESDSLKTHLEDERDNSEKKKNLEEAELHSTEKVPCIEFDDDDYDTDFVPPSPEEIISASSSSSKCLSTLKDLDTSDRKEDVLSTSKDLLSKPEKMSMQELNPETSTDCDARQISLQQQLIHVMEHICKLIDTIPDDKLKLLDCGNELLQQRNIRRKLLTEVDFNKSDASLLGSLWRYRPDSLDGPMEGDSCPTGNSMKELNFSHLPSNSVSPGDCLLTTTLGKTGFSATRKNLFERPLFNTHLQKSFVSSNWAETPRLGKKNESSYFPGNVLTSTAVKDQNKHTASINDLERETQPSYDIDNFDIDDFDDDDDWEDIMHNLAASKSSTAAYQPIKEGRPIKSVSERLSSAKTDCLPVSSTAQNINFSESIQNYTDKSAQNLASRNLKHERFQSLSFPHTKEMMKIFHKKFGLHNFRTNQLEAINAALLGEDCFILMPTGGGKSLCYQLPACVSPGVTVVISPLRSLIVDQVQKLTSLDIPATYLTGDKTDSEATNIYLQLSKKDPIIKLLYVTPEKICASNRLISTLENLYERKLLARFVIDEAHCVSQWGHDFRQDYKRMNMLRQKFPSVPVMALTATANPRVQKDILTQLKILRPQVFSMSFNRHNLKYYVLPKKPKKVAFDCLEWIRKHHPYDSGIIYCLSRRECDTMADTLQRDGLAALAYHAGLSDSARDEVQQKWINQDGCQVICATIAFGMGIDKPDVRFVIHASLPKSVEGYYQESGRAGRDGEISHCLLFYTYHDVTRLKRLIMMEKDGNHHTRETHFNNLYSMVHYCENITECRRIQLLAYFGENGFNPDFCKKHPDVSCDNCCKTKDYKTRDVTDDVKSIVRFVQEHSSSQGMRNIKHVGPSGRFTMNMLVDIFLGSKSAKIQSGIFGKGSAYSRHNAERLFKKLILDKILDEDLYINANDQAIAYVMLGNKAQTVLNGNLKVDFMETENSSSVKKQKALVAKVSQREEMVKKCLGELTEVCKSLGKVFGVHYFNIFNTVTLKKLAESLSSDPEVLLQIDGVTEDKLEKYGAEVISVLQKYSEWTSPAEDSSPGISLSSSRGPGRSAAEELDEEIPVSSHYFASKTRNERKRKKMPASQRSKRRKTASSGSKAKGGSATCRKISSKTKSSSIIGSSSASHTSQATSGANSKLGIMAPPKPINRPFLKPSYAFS
How it was run: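 Forked 20-bp duplex substrate (200 nM, TAMRA/BHQ-2) plus 2 mM ATP added after 15 min compound preincubation with 50 nM enzyme, pH 8.0, poly(dI-dC) 2.5 ug/ml. Strand separation followed by fluorescence (525/598 nm) over 2 h, normalized to enzyme-free and DMSO controls.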

[19] = Cytometric Cell-Based qHTS for Inhibitors of the mTORC1 Signaling Pathway in MEF (Tsc2-/-, p53-/-) Cells (AID 2660);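 further: Tsc2 and p53 null MEFs carrying empty vector with compound for 24 h; percent of cells above a phospho-rpS6 to PI ratio cutoff in each well; series mostly up to about 38 µM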
How it was run: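 Cells are plated, treated with compound for 24 hrs at 37 degree Celsius, then fixed, blocked and immunostained for phospho-rpS6 Ser235/236. Propidium iodide counterstain follows. Per-well % positive cells is derived from the PI-normalized phospho-S6 signal.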

[20] = Validation screen for small molecules that induce DNA re-replication in MCF 10A normal breast cells (AID 463097); further: nearly all actives have a fitted effect of over 60% in size
How it was run: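 250 MCF 10A cells/well; compound pin-transferred; 48 hr, 37 C, 5% CO2; Hoechst 40 min; imaged 405/500-530 nm. Hits = more high-intensity nuclei.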

With `Cc1ccccc1O` the outcome [1] was “inactive”, the outcome [2] was “inactive” and the outcome [3] was “inactive”. The outcome [4] was “inactive” and the outcome [5] was “inactive”.

In the case of `CC(=O)[C@H]1CC[C@H]2[C@@H]3CCC4=CC(=O)CC[C@]4(C)[C@H]3CC[C@]12C`, the outcome [6] is reported as “inactive” and the Potency [7] is reported as “inactive”.

For `OC1(c2ccc(Cl)cc2)CCN(Cc2c[nH]c3ccccc23)CC1`, the Potency [8] was 11.2 µM (active), the Potency [9] was 11.2 µM (active) and the Potency [10] was 2.33 µM (active). For the same molecule, the Potency [11] was “inactive”.

For `Clc1ccc(COC(Cn2ccnc2)c2ccc(Cl)cc2Cl)c(Cl)c1` (stereo not given), the outcome [12] was “inactive”, the outcome [13] was “inactive” and the Potency [14] was 49.4 µM (active) and 21.3 µM (active). The outcome [15] was “inactive”.

In the case of `O=C1C[C@@H](c2ccc(O)cc2)Oc2cc(O)cc(O)c21`, the Potency [16] is reported as 7.94 µM (active).

In the case of `CCCOc1ccc2[nH]cc(C3=CCNCC3)c2n1`, the Potency [17] is reported as > 46 µM (inactive).

In the case of `CNCC[C@H](Oc1ccc(C(F)(F)F)cc1)c1ccccc1`, the Potency [18] is reported as “inactive”, the outcome [19] is reported as “inactive” and the Potency [20] is reported as “inactive”.
